{"source": "PubChem BioAssay AID504467", "about": "(National Center for Advancing Translational Sciences (NCATS), 2011)", "note": "Out of some 330,000 compounds screened, about 7,700 (2.3%) were called active. A call without a number means that no potency is given here. Another 26% or so got no clear call; they are omitted. Calls follow the shape of the dose curve; as a rule, active = well fitted inhibition curve with a large enough effect; inconclusive = small, poorly fitted or top-dose-only effect, or effect the other way; inactive = flat fitted curve, though single readings scatter. Many of the other results were omitted from the sample, so actives are more common in it than they were. Potency is read from the fitted curve at half-maximal effect.", "data": [{"assay": "qHTS screen for small molecules that inhibit ELG1-dependent DNA repair in human embryonic kidney (HEK293T) cells expressing luciferase-tagged ELG1; also: nearly all actives have a fitted effect of over 55% in size", "settings": "HEK293T ELG1-luciferase reporter, luminescence, 16 h, DNA damage induced by 5-fluorouridine; series mostly up to 46.1 µM", "in_short": "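HEK293T cells expressing luciferase-tagged ELG1 (2,000/well) received 5-Fluorouridine plus compound or DMSO for 16 hr at 37 °C. Luciferase was read by ONE-Glo luminescence after 30 min at room temperature.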", "values": [{"smiles": "COc1ccc(NC(=O)c2sc(N3CCOCC3)nc2-c2ccccc2)c(OC)c1", "Potency": "13 µM (active)"}, {"smiles": "CCN(CC)c1ccc(NC(=O)CN2CCN(c3ccccn3)CC2)cc1", "Potency": "inactive"}, {"smiles": "COc1ccc2oc(=O)cc(-c3cc4ccccc4o3)c2c1", "Potency": "inactive"}, {"smiles": "COc1ccc(CNC(=O)C[C@H]2C[C@H](C(=O)N3CCOCC3)[C@@]3(C)c4[nH]c5cc(CCC(=O)N(C)C)ccc5c4CCN3C2=O)cc1OC", "Potency": "inactive"}, {"smiles": "CCN(CC)S(=O)(=O)c1ccc(N(C)Cc2ccc(C(F)(F)F)cc2)nc1", "Potency": "inactive"}, {"smiles": "CCOc1ccccc1NC(=O)CCc1nnc2ccc(NCc3ccco3)nn12", "Potency": "inactive"}, {"smiles": "COc1ccc(Nc2cc(C)nc(-n3nc(C)cc3C)n2)cc1", "Potency": "inactive"}, {"smiles": "Fc1ccc2[nH]c3c(N4CCN(Cc5ccc6c(c5)OCO6)CC4)ncnc3c2c1", "Potency": "13 µM (active)"}, {"smiles": "CCN(c1ccccc1)S(=O)(=O)c1cc(C(=O)NCc2ccccn2)ccc1C", "Potency": "inactive"}, {"smiles": "COc1cc(NC(=O)c2cc([N+](=O)[O-])ccc2Br)ccc1NC(=O)c1ccco1", "Potency": "inactive"}, {"smiles": "COc1ccc(OC)c(CNC(=O)C2CCCN(c3nc4ccccc4o3)C2)c1", "note": "(configuration not stated)", "Potency": "inactive"}, {"smiles": "CCN(C[C@H]1N[C@@](Cc2ccccc2)(C(=O)OC)[C@H]2C(=O)N(Cc3ccccc3)C(=O)[C@@H]12)C(=O)c1ccc(C)cc1", "Potency": "inactive"}, {"smiles": "Cn1c(-c2sccc2OCc2cccc(C(F)(F)F)c2)n[nH]c1=S", "Potency": "23.1 µM (active)"}, {"smiles": "CC1CCCC(NC(=O)c2cc(S(=O)(=O)N3CCCCC3)ccc2Cl)C1C", "note": "(configuration not stated)", "Potency": "inactive"}, {"smiles": "Cc1ccc(OCC(=O)N/N=C\\c2ccco2)c(C)c1", "Potency": "inactive"}, {"smiles": "CC(CNC(=O)Cn1cnc2c(OCc3ccccc3)ncnc21)c1ccccc1", "note": "(configuration not stated)", "Potency": "inactive"}, {"smiles": "CNC[C@H](CC1CCCCC1)NC[C@H](NCCC1CCCC1)[C@H](C)O", "Potency": "inactive"}, {"smiles": "COc1ccc(-c2nn(-c3ccccc3)cc2C(=O)Nc2nc(CC(C)=O)ns2)cc1", "Potency": "inactive"}, {"smiles": "CCCn1c(CCNc2nc(-c3ccc(OC)cc3)cs2)nc2ccccc21", "Potency": "inactive"}, {"smiles": "COc1cc(S(=O)(=O)N2CCN=C2c2ccccc2)ccc1Cl", "Potency": "inactive"}, {"smiles": "NS(=O)(=O)c1ccc(NC(=O)COC(=O)c2cc3ccccc3oc2=O)cc1", "Potency": "inactive"}, {"smiles": "Nn1c(SCC(=O)NC2CCCc3ccccc32)nnc1C1CC1", "note": "(configuration not stated)", "Potency": "inactive"}, {"smiles": "COc1cc(OC)c(C(=O)OC(C)C(=O)Nc2cc(C(F)(F)F)ccc2Cl)cc1OC", "note": "(configuration not stated)", "Potency": "14.6 µM (active)"}, {"smiles": "Cc1cccc(NC(=O)c2sc3nc4c(c(-c5ccco5)c3c2N)CCC4)c1", "Potency": "inactive"}, {"smiles": "CCOC(=O)c1cccc(NC(=O)C2CCCN(S(=O)(=O)c3cnc[nH]3)C2)c1", "note": "(configuration not stated)", "Potency": "inactive"}, {"smiles": "Cc1nnc(SCC(=O)N/N=C/c2cn(-c3ccccc3)nc2-c2ccc(F)cc2)n1-c1ccccc1", "Potency": "inactive"}, {"smiles": "O=C(COC(=O)c1ccncc1)Nc1ccc2c(c1)OCO2", "Potency": "inactive"}, {"smiles": "CC(=O)c1ccc(S(=O)(=O)N2CCC3(CC2)OCCO3)cc1", "Potency": "inactive"}, {"smiles": "CCc1ccc(OCC2c3cc(OC)c(OC)cc3CCN2C(C)=O)cc1", "note": "(configuration not stated)", "Potency": "6.51 µM (active)"}, {"smiles": "O=c1[nH]c(NCCO)nnc1Cc1ccc(Cl)cc1", "Potency": "inactive"}, {"smiles": "CNS(=O)(=O)c1ccc(C(=O)NCC(=O)NCCc2ccc3c(c2)OCCO3)cc1", "Potency": "inactive"}, {"smiles": "O=C(OCC(=O)N1CCN(C(=O)c2ccco2)CC1)c1ccc(Cl)c(Cl)c1", "Potency": "inactive"}, {"smiles": "O=C(CCc1nnc2ccc(NCc3ccco3)nn12)Nc1cc(F)ccc1F", "Potency": "inactive"}, {"smiles": "CCOC(=O)C1CCCN(C(=O)CSc2nnc3nc(C)cc(C)n23)C1", "note": "(configuration not stated)", "Potency": "inactive"}, {"smiles": "COc1ccccc1NC(=O)C1=C(C)NC(=O)NC1c1ccc(C)s1", "note": "(configuration not stated)", "Potency": "inactive"}, {"smiles": "COc1ccc(C(=O)Nc2ccc3nc(N4CCCCC4)cc(C)c3c2)cc1OC", "Potency": "23.1 µM (active)"}, {"smiles": "CCN(C(=O)COC(=O)CCOc1cccc(C)c1)c1c(N)n(Cc2ccccc2)c(=O)[nH]c1=O", "Potency": "inactive"}, {"smiles": "CN(C)CCCN(C(=O)COc1ccccc1)c1nc2c(Cl)cccc2s1", "Potency": "inactive"}, {"smiles": "COc1cc(C(=S)NCc2ccccc2)cc(Br)c1O", "Potency": "inactive"}, {"smiles": "O=C(Nc1ccccc1F)c1ccc(S(=O)(=O)N2CCCCCC2)cc1", "Potency": "inactive"}, {"smiles": "COc1ccccc1CC(=O)NCCc1c[nH]c2ccccc12", "Potency": "inactive"}, {"smiles": "Cc1ccc(C)c(Cn2nnc3c(=O)[nH]c(C(=O)Nc4ccc(F)cc4)nc32)c1", "Potency": "inactive"}, {"smiles": "CC(NC(=O)c1ccccc1F)c1cccc2ccccc12", "note": "(configuration not stated)", "Potency": "inactive"}, {"smiles": "Cc1nc(Cl)c2oc3ccccc3c2n1", "Potency": "inactive"}, {"smiles": "Cc1ccc(C(=O)NNC(=O)CSc2nnc3ccccn23)cc1", "Potency": "inactive"}, {"smiles": "O=C(CCl)Nc1cccc(CP(=O)(c2ccccc2)c2ccccc2)c1", "Potency": "14.6 µM (active)"}, {"smiles": "COc1ccc2c(CC(=O)NNC(=O)c3ccccc3F)coc2c1", "Potency": "inactive"}, {"smiles": "Cc1ccc(F)cc1NC(=O)N1CCCN(c2ccc(C(F)(F)F)cn2)CC1", "Potency": "5.17 µM (active)"}, {"smiles": "Cc1ccc(Nc2nnc(SC(C)C(=O)NC3CC3)s2)cc1", "note": "(configuration not stated)", "Potency": "inactive"}, {"smiles": "O=C(c1ccc(Cl)c(Cl)c1)N1CCCC1", "Potency": "inactive"}, {"smiles": "O=C(NN=Cc1ccc(N2CCOCC2)cc1)c1cc2ccccc2cc1O", "Potency": "inactive"}, {"smiles": "c1ccc(-c2oc3ncnc(N4CCOCC4)c3c2-c2ccccc2)cc1", "Potency": "inactive"}, {"smiles": "CCOC(=O)C1CCN(Cc2ccc(-c3ccccc3)cc2)CC1", "Potency": "inactive"}, {"smiles": "COc1ccc2c(CN3CCN(S(=O)(=O)c4cccs4)CC3)cc(=O)oc2c1", "Potency": "23.1 µM (active)"}, {"smiles": "CCOC(=O)c1c(-c2ccc(C)cc2)csc1/N=C(\\C)C1=C(O)c2ccccc2C1=O", "Potency": "7.3 µM (active)"}, {"smiles": "Cc1cc(NC(=O)CCN2CCN(Cc3ccccc3)CC2)ccc1Br", "Potency": "inactive"}, {"smiles": "COc1ccc(C(=O)N2CCCCC2C(=O)Nc2ccc(-n3nc(C)cc3C)cc2)o1", "note": "(configuration not stated)", "Potency": "inactive"}, {"smiles": "Cc1cccc(NC(=O)Nc2ccc(OCc3ccccc3)cc2)n1", "Potency": "inactive"}, {"smiles": "Cc1ccc(NC(=O)CCCNC(=O)c2ccc(Cl)cc2)cc1S(=O)(=O)N1CCOCC1", "Potency": "inactive"}, {"smiles": "CCn1c(C(O)c2cc(OC)ccc2OC)nc2ccccc21", "note": "(configuration not stated)", "Potency": "inactive"}, {"smiles": "COc1cc(-c2nc(S(=O)(=O)c3ccc(Cl)cc3)c(N(C)C)o2)cc(OC)c1OC", "Potency": "8.2 µM (active)"}, {"smiles": "CC1CN(S(=O)(=O)c2ccc(C(=O)Nc3sccc3C(N)=O)cc2)CC(C)O1", "note": "(configuration not stated)", "Potency": "18.4 µM (active)"}, {"smiles": "COc1ccccc1Oc1nc(-c2cccnc2)nc2ccccc12", "Potency": "inactive"}, {"smiles": "CC(C)(C)n1ncc2c(=O)n(Cc3ccc(Cl)cc3)cnc21", "Potency": "20.6 µM (active)"}, {"smiles": "O=C(CN1CCCCCC1)Nc1ccc(S(=O)(=O)N2CCCCC2)cc1", "Potency": "inactive"}, {"smiles": "O=C(CCNC(=O)c1ccccc1Cl)NCc1ccco1", "Potency": "inactive"}, {"smiles": "CCN(CC)c1ccc(NC(=O)C2CCC(CNc3c(N4CCCC4)c(=O)c3=O)CC2)c(C)c1", "note": "(configuration not stated)", "Potency": "inactive"}, {"smiles": "CC1(c2ccc3ccccc3c2)NC(=O)N(CC(N)=O)C1=O", "note": "(configuration not stated)", "Potency": "inactive"}, {"smiles": "COc1ccccc1C(=O)Nc1ccc(OCc2nnc3c4ccccc4c(C)nn23)cc1", "Potency": "20.6 µM (active)"}, {"smiles": "CC(Sc1nn(-c2ccc(Cl)cc2)c(=S)s1)C(=O)NCC1CCCO1", "note": "(configuration not stated)", "Potency": "inactive"}, {"smiles": "O=C(CCl)NNc1nc(-c2ccccc2)c2cc(Cl)ccc2n1", "Potency": "inactive"}, {"smiles": "COc1ccc(NC(=O)COC(=O)Cn2c(C)nc3ccccc32)cc1OC", "Potency": "inactive"}, {"smiles": "C[C@H](NS(=O)(=O)c1ccc(Cl)cc1)C(=O)OCC(=O)N1CCOCC1", "Potency": "inactive"}, {"smiles": "COc1cccc(NC(=S)NCCCN2CCOCC2)c1", "Potency": "inactive"}, {"smiles": "CCC1(CC)NC(=O)N(CC(=O)OCC(=O)c2cc(C)c(C)cc2C)C1=O", "Potency": "inactive"}, {"smiles": "CCOCc1c(C(=O)N2CCN(Cc3ccc(Br)s3)CC2)oc2ccccc12", "Potency": "inactive"}, {"smiles": "CN(C)C1=NC[C@H](Cc2ccccc2)N1CCc1ccc(F)cc1", "Potency": "inactive"}, {"smiles": "COC(=O)c1cnc(Nc2cc(C)ccc2OC)c2ccccc12", "Potency": "inactive"}, {"smiles": "CCN(C[C@H]1N[C@@](CC)(C(=O)OC)[C@H]2C(=O)N(Cc3ccccc3)C(=O)[C@@H]12)S(=O)(=O)c1ccccc1", "Potency": "inactive"}, {"smiles": "CSc1nc(C)cc(SC(C(C)=O)C(=O)Nc2ccccc2)n1", "note": "(configuration not stated)", "Potency": "inactive"}, {"smiles": "COc1ccc2nc(Nc3nc4ccc(NC(C)=O)cc4s3)sc2c1", "Potency": "inactive"}, {"smiles": "COc1ccc(C(=O)Nc2ccc(S(=O)(=O)Nc3onc(C)c3C)cc2)cc1OC", "Potency": "inactive"}, {"smiles": "O=C(CN1CCN(c2cccc(Cl)c2)CC1)Nc1ccc(S(=O)(=O)N2CCOCC2)cc1", "Potency": "18.3 µM (active)"}, {"smiles": "CCc1cccc(C)c1N1C(=O)CN(Cc2ccccc2)C1=S", "Potency": "inactive"}, {"smiles": "CCOC(=O)[C@H]1[C@H]2COc3cc(OC)ccc3[C@@H]2N2C(=O)CN(Cc3ccc(Cl)cc3)C(=O)[C@@]12C", "Potency": "inactive"}, {"smiles": "CCCc1cc(=O)[nH]c(SCC(=O)Nc2sc3c(c2C#N)CCCC3)n1", "Potency": "inactive"}, {"smiles": "O=C(c1cc2ccccc2o1)N1CCN(S(=O)(=O)c2ccc(Cl)s2)CC1", "Potency": "16.4 µM (active)"}, {"smiles": "C#CCOCCOCCOCCNc1nc(N2CCN(C(=O)[C@H](CO)n3cc([C@@H](N)C(C)C)nn3)CC2)nc(N2CCN(C(=O)[C@H](CCC(=O)O)n3cc([C@@H](N)[C@H](C)CC)nn3)CC2)n1", "Potency": "inactive"}, {"smiles": "O=S(=O)(c1cccs1)N1CCN(CCOc2ccccc2)CC1", "Potency": "inactive"}, {"smiles": "C=CCn1cc(C(=O)NCc2ccc(Cl)cc2)c(=O)c2cc(S(=O)(=O)N(CC)CC)ccc21", "Potency": "8.2 µM (active)"}, {"smiles": "NS(=O)(=O)c1ccc(CCNc2nc(C(F)(F)F)nc3ccccc23)cc1", "Potency": "11.6 µM (active)"}, {"smiles": "COc1cccc(CNC(=O)CCC2CCCN(C(=O)c3ccc(F)c(Cl)c3)C2)c1", "note": "(configuration not stated)", "Potency": "inactive"}, {"smiles": "CCc1ccc(N(CC)c2ncnc3nc[nH]c23)cc1", "Potency": "4.11 µM (active)"}, {"smiles": "COc1ccccc1CNC(=O)COn1nnc2ccc(S(=O)(=O)N3CCOCC3)cc21", "Potency": "inactive"}, {"smiles": "CCCc1ccc(-c2c(C)sc(NC(=O)c3ccnn3C)c2C#N)cc1", "Potency": "18.4 µM (active)"}, {"smiles": "COc1ccc(Cl)cc1NC(=O)CN(C)C(=O)c1ccc2n[nH]nc2c1", "Potency": "inactive"}, {"smiles": "O=C(CN1CCc2ccccc21)NC(c1ccccc1)c1ccccc1", "Potency": "inactive"}]}]}
